This note sets out measurements from PubChem BioAssay (Tox21).

A short description of test [1]: qHTS assay to identify small molecule agonists of the vitamin D receptor (VDR) signaling pathway - cell viability counter screen (AID 743224). Note: series mostly up to about 63 µM; nearly all actives have a fitted effect of over 50% in size. Summed up:
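Cells: VDR-bla, 2,000/well, settled 4 h. Treatment: compounds in DMSO, 16 h, 37C/5% CO2. Readout: CellTiter-Glo luminescence after 30 min RT.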

The nature of test [2]: qHTS assay to identify small molecule antagonists of the vitamin D receptor (VDR) signaling pathway - cell viability counter screen (AID 743225). Note: nearly all actives have a fitted effect of over 50% in size. The procedure, abridged:
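Parallel cytotoxicity test: VDR-UAS-bla HEK 293T, 3 nM (final) 1-alpha,25-dihydroxyvitamin D3 with test compound, 16 h, 37C. Endpoint is CellTiter-Glo luminescence in the same wells.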

Test [3] in a line: qHTS assay to identify small molecule agonists of the NFkB signaling pathway (AID 1159509; active = well fitted curve in the direction sought with a large enough effect in the signal ratio in the repeat runs, not every such curve was filed as active; the % refers to the signal ratio; note: series mostly up to about 61 µM). Summed up: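 Pathway activation was measured in ME-180 cells stably expressing beta-lactamase under NF-kB response element control. Substrate cleavage was read as the 460/530 nm emission shift after 5 hr compound incubation.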
Test [4] can be described thus: qHTS assay to identify small molecule agonists of the NFkB signaling pathway - cell viability counter screen (AID 1159515; calls by dose curve; note: series mostly up to about 61 µM; nearly all actives have a fitted effect of over 55% in size). Summed up:
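Cells are seeded (2,000 NFkB-bla ME-180 per well), rested overnight, and dosed with DMSO-dissolved compounds for 5 hr at 37 C. Viability is then read by CellTiter-Glo luminescence after 30 min at room temperature.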

Test [5] in a line: qHTS assay to identify small molecule agonists of the endoplasmic reticulum stress response signaling pathway (AID 1159516; active = well fitted activation curve with a large enough effect in the signal ratio in the repeat runs, not every such curve was filed as active; the % refers to the signal ratio). Summed up: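 Cells are seeded at 1,500 per well and incubated overnight. Compounds in DMSO are added for 5 hr at 37 C, then beta-lactamase FRET substrate for 2 hr at room temperature, and fluorescence at 460 and 530 nm is measured.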
Test [6] in a line: qHTS assay to identify small molecule agonists of the endoplasmic reticulum stress response signaling pathway - cell viability counter screen (AID 1159517; calls by dose curve;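 note: HeLa cells carrying an ER stress response element beta-lactamase reporter; series mostly up to about 61 µM; nearly all actives have a fitted effect of over 50% in size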). The procedure, abridged:
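In parallel with the ESRE reporter read, cytotoxicity was scored by CellTiter-Glo luminescence (30 min, room temperature) on HeLa ESRE-bla cells dosed for 5 hr.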

The nature of test [7]: qHTS assay to identify small molecule antagonists of the retinoid-related orphan receptor gamma (ROR-gamma) signaling pathway - cell viability counter screen (AID 1159520). Note: nearly all actives have a fitted effect of over 50% in size. Summed up:
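Tet-on ROR gamma CHO cells were given compounds for 2 hr, then doxycycline hyclate at 1 uM final, and incubated 16 hr at 37 C. Viability was measured as ATP content by CellTiter-Glo luminescence.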

Test [8] deals with Nuclear receptor ROR-gamma (Homo sapiens) (UniProt P51449). The test is described as follows: qHTS assay to identify small molecule antagonists of the retinoid-related orphan receptor gamma (ROR-gamma) signaling pathway (AID 1159521; note: nearly all actives have a fitted effect of over 50% in size; note: potency is the fitted concentration of half-maximal effect). The procedure, abridged: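 Decreased RORE-driven luciferase luminescence indicates antagonism. Tet-on RORγ CHO cells received compound, then 1 uM final doxycycline 2 h later; signal read after 16 h incubation.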

A short description of test [9]: qHTS assay to identify small molecule agonists of the AP-1 signaling pathway - cell viability counter screen (AID 1159525; calls by dose curve; note: nearly all actives have a fitted effect of over 55% in size). Summed up:
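Same-well cytotoxicity counter screen of the Tox21 10K library in ME-180 cells. The readout is ATP-dependent luminescence after 5 h compound treatment. Data are normalised to DMSO and tetra n-octyl ammonium bromide controls.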

Test [10] is described as follows: qHTS assay to identify small molecule agonists of the AP-1 signaling pathway (AID 1159526; calls by dose curve).
Test [11] addresses Retinoic acid receptor RXR-alpha (Homo sapiens) (UniProt P19793). The test can be described thus: qHTS assay to identify small molecule agonists of the RXR signaling pathway (AID 1159527; calls by dose curve; note: nearly all actives have a fitted effect of over 35% in size). The procedure, abridged: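 16 hr incubation of compound-treated RXR-alpha-UAS-bla HEK 293T cells (2% charcoal-stripped FBS, 37 C) preceded a 2 hr room-temperature LiveBLAzer FRET substrate step and blue/green fluorescence measurement.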

Test [12] can be described thus: qHTS assay to identify small molecule agonists of the RXR signaling pathway - cell viability counter screen (AID 1159529). The procedure, abridged: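 In this parallel viability measure, GeneBLAzer RXR-alpha HEK 293T cells (2% charcoal-stripped FBS) were given a 5 hr preincubation, treated with compounds 16 hr at 37 C, and read by CellTiter-Glo luminescence.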
Test [13] in a line: qHTS assay to identify small molecule antagonists of the retinoic acid receptor (RAR) signaling pathway (AID 1159552; note: nearly all actives have a fitted effect of over 50% in size). The procedure, abridged:
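C3RL4 RARE-luc cells, overnight plating; retinol 1 uM final added right after compound; 6 hr 37 C; luciferase read at 30 min RT.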

Test [14] in a line: qHTS assay to identify small molecule agonists of the retinoic acid receptor (RAR) signaling pathway (AID 1159553). Summed up: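 Seed C3RL4 reporter cells at 1,000 per well and incubate overnight at 37 C. Add compounds in DMSO, incubate 6 hr. Add luciferase reagent, wait 30 min at room temperature, read luminescence.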
Test [15] can be described thus: qHTS assay to identify small molecule antagonists of the estrogen related receptor (ERR) signaling pathway - cell viability counter screen (AID 1224818). Note: series mostly up to about 46 µM. The procedure, abridged:
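ERR cells, 2,000/well; 6 h settle at 37 C/5% CO2; compound pin transfer (DMSO); 17.5 h at 37 C; CellTiter-Fluor, 30 min, fluorescence read.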

The nature of test [16]: qHTS assay to identify small molecule antagonists of the estrogen related receptor signaling pathway with the pleiotropic PPARgamma coactivator (PGC) cell viability counter screen (AID 1224822;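 note: series mostly up to about 46 µM; viability read after 17.5 h compound exposure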). The procedure, abridged:
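Multiplexed viability counter screen run in PGC/ERR cells treated with compounds for 17.5 h at 37 C; live-cell protease signal measured by CellTiter-Fluor fluorescence.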

Records with an inconclusive call do not appear. A structure can be active in one record and inactive in another. Activity calls are given as the source filed them. Unless noted, calls come from the whole dose curve; as a rule, active = well fitted curve in the direction sought with a large enough effect in the repeat runs; inconclusive = weak or mixed curves; inactive = no such curve, though single readings can be large; an effect the other way counts as inactive or inconclusive.

Sequence of Retinoic acid receptor RXR-alpha (Homo sapiens) (P19793 whole entry, looked up): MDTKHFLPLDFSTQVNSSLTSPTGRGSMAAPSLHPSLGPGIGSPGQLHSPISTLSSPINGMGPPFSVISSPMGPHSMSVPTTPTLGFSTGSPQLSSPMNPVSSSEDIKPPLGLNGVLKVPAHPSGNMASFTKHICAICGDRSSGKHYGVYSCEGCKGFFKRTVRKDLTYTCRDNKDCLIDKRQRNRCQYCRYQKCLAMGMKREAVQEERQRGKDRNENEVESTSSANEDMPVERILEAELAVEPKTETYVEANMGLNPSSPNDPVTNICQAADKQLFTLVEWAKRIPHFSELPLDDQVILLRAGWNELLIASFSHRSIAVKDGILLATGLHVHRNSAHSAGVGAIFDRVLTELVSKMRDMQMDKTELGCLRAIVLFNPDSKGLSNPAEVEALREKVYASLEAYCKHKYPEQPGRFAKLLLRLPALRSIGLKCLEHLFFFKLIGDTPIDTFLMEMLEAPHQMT

With `NC(=O)OCC(COC(N)=O)c1ccccc1`, the Potency entry in [1], in [6], in [8], in test [10], in test [11] and in [12] was “inactive” in each case. Further, the Potency entry in test [13] and in test [14] was “inactive” in each case. Besides, the outcome in test [2], in [3], in [4], in test [5], in [7] and in test [9] was inactive. Also, the outcome in [15] and in test [16] was inactive.
In the case of `CCCCOCCOCCOC(C)=O`, the Potency result in test [1], in [6], in test [8], in test [10], in test [11] and in test [12] was “inactive” in each case. For the same molecule, the Potency entry in test [13] and in [14] was “inactive” in each case. For the same molecule, the result in [2], in test [3], in test [4], in test [5], in test [7] and in [9] was inactive.
For the molecule `CC(=O)c1ccc(S(=O)(=O)NC(=O)NC2CCCCC2)cc1`, the Potency result in test [1], in test [6], in [8], in [10], in test [11] and in [12] was “inactive” in each case. Moreover, the Potency result in test [13] and in test [14] was “inactive” throughout. Also, the call in [2], in test [3], in [4], in [5], in test [7] and in [9] was inactive. The molecule was called inactive in test [15] and in [16].
`NC(=O)N1c2ccccc2C=Cc2ccccc21`: the Potency result in [1], in test [6], in test [8], in test [10], in test [11] and in test [12] was “inactive” each time. The Potency entry in [13] and in test [14] was “inactive” throughout. Further, the result in test [2], in test [3], in test [4], in [5], in [7] and in [9] was inactive. Moreover, the result in test [15] and in test [16] was inactive.
Regarding `C[C@]12C[C@H](O)[C@H]3[C@@H](CCC4=CC(=O)CC[C@@]43C)[C@@H]1CC[C@@H]2C(=O)CO`, the Potency result in test [1], in test [6], in test [10], in [11], in test [12] and in [13] was “inactive” throughout. The Potency entry in test [14] was “inactive”. For the same molecule, the call in test [2], in test [3], in test [4], in [5], in test [7] and in test [9] was inactive. For the same molecule, the molecule was called inactive in [15] and in [16]. Also, the Potency in test [8] was 48.6 µM (active) and inactive.
For `COC(=O)c1ccc(C=O)cc1`, the Potency result in [1], in [6], in test [8], in test [10], in test [11] and in test [12] was “inactive” each time. For the same molecule, the Potency result in test [13] and in test [14] was “inactive” throughout. The call in test [2], in [3], in test [4], in test [5], in test [7] and in [9] was inactive.
Regarding `Cc1cnc(NC(=O)C2=C(O)c3ccccc3S(=O)(=O)N2C)s1`, the outcome in [3], in test [4], in [5], in [7], in test [9] and in test [15] was inactive. The molecule was called inactive in test [16]. Also, the Potency result in test [6], in [8], in test [10], in test [11], in test [12] and in [13] was “inactive” each time. Further, the Potency result in test [14] is “inactive”.
